Laboratory results as given in PMC4081100, “A DNA-binding-site landscape and regulatory network analysis for NAC transcription factors in Arabidopsis thaliana”.

Key:
Experiment in all cases: universal protein binding microarray (PBM); transcription factors of Arabidopsis thaliana; high values mean tight binding
Conditions in all cases: protein: recombinant; tags: GST; chain copies: 2; dsDNA, one strand shown
GST-ANAC092(1-176) = target: T1, GST-ANAC092(1-176) (Arabidopsis thaliana, UniProt Q9FKA0 1-176)
T1 sequence: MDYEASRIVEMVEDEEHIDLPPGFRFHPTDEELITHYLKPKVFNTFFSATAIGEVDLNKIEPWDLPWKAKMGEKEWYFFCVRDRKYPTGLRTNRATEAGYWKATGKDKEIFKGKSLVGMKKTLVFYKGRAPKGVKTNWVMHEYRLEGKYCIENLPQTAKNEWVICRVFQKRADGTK
Method in brief: (§1)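 Binding is expressed as the normalised enrichment score (E-score). Proteins carrying a GST tag, whether NAC-domain, full-length or DNA-binding-domain forms, were induced in cells, and zinc acetate was added for zinc-finger proteins. After purification on glutathione–Sepharose 4B and quantification by A280 or anti-GST western blot, each was applied in duplicate at 200 to 500 nM final to custom all-10-mer Agilent 4 × 180K arrays made double-stranded by primer extension. Gapped and ungapped 8-mers were scored.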

GST-ANAC019 NAC domain = target: T2, GST-ANAC019 NAC domain (Arabidopsis thaliana, UniProt Q9C932 14-162)
T2 sequence: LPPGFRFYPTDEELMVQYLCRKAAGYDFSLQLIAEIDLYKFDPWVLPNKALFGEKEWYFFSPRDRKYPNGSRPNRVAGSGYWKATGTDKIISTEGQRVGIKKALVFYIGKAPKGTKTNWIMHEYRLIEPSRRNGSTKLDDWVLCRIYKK
Method in brief: as §1

GST-ANAC055(1-171) = target: T3, GST-ANAC055(1-171) (Arabidopsis thaliana, UniProt Q9LDY8 1-171)
T3 sequence: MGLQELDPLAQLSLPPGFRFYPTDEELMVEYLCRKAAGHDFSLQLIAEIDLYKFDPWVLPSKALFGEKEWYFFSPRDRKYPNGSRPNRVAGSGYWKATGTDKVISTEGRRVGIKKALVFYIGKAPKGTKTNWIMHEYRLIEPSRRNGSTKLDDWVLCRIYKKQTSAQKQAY
Method in brief: as §1

GST-ATAF1 NAC domain = target: T4, GST-ATAF1 NAC domain (Arabidopsis thaliana, UniProt Q39013 7-158)
T4 sequence: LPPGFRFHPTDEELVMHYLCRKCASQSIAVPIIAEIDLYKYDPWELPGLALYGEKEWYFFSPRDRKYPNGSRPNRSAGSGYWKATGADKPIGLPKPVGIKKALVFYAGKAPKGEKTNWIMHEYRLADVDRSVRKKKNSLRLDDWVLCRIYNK
Method in brief: as §1

[1] = target: T5, GST-ANAC092(1-285) full length (Arabidopsis thaliana, UniProt Q9FKA0 1-285)
T5 sequence: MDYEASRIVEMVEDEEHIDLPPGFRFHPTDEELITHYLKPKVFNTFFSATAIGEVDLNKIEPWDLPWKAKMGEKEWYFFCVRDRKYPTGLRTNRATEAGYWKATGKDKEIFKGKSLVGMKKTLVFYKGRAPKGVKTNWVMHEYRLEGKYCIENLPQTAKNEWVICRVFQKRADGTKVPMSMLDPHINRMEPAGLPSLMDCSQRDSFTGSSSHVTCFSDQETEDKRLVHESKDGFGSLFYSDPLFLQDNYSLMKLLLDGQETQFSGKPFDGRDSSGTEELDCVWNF
Method in brief: as §1

GST-NAP(1-166) = target: T6, GST-NAP(1-166) (Arabidopsis thaliana, UniProt O49255 1-166)
T6 sequence: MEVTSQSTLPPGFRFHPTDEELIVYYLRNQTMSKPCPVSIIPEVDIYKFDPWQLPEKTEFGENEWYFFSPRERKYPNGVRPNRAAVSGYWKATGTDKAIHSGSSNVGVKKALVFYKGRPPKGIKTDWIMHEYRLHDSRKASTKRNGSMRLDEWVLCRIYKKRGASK
Method in brief: as §1

GST-NST2(1-184) = target: T7, GST-NST2(1-184) (Arabidopsis thaliana, UniProt Q9M274 1-184)
T7 sequence: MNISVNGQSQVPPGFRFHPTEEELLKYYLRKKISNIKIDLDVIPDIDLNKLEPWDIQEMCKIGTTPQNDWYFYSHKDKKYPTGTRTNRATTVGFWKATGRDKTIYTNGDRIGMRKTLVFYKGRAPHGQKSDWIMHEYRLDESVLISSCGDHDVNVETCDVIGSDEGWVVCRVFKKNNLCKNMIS
Method in brief: as §1

GST-SND1(1-203) = target: T8, GST-SND1(1-203) (Arabidopsis thaliana, UniProt Q9LPI7 1-203)
T8 sequence: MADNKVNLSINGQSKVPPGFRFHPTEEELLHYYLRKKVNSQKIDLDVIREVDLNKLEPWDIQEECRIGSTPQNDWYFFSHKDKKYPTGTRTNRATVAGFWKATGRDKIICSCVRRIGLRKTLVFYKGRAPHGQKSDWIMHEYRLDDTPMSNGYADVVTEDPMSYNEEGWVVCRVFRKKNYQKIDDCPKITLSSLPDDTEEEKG
Method in brief: as §1

GST-VND3 NAC domain = target: T9, GST-VND3 NAC domain (Arabidopsis thaliana, UniProt Q9FH59 12-162)
T9 sequence: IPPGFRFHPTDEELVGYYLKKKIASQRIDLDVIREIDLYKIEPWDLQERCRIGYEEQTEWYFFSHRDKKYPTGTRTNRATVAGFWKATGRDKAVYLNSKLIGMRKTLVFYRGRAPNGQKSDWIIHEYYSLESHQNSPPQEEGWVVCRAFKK
Method in brief: as §1

GST-VND7 NAC domain = target: T10, GST-VND7 NAC domain (Arabidopsis thaliana, UniProt Q9C8W9 9-158)
T10 sequence: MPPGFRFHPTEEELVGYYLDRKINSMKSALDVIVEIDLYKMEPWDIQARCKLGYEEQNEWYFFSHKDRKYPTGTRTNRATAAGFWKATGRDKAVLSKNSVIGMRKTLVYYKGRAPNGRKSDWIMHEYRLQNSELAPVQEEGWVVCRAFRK
Method in brief: as §1

GST-NTL6(1-168) = GST-NTL6(1-168) (Arabidopsis thaliana, UniProt Q9SCK6 1-168)
Method in brief: as §1

GST-NTL8 NAC domain = target: T11, GST-NTL8 NAC domain (Arabidopsis thaliana, UniProt Q9XIN7 14-156)
T11 sequence: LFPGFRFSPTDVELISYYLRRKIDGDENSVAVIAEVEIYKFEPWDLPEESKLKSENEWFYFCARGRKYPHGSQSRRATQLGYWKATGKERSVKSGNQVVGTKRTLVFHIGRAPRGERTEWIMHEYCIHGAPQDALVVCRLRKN
Method in brief: as §1

GST-NTL6(1-168), sequence (Q9SCK6 1-168): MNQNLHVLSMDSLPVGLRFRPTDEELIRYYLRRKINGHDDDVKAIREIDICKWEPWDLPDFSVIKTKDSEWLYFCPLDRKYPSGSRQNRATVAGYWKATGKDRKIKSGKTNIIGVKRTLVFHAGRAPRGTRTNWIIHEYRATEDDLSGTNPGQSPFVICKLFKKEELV

| Sequence | binding signal (GST-ANAC092(1-176)) [E-score] | binding signal (GST-ANAC019 NAC domain) [E-score] | binding signal (GST-ANAC055(1-171)) [E-score] | binding signal (GST-ATAF1 NAC domain) [E-score] | binding signal [1] [E-score] | binding signal (GST-NAP(1-166)) [E-score] | binding signal (GST-NST2(1-184)) [E-score] | binding signal (GST-SND1(1-203)) [E-score] | binding signal (GST-VND3 NAC domain) [E-score] | binding signal (GST-VND7 NAC domain) [E-score] | binding signal (GST-NTL6(1-168)) [E-score] | binding signal (GST-NTL8 NAC domain) [E-score] |
| --- | --- | --- | --- | --- | --- | --- | --- | --- | --- | --- | --- | --- |
| GCCGTGTA | 0.341 | 0.44 | 0.345 | 0.314 | 0.402 | 0.235 | 0.0515 | 0.0913 | 0.347 | 0.351 |  |  |
| TACACGTA | 0.382 | 0.286 | 0.361 | 0.322 | 0.411 | 0.386 | 0.198 | 0.251 | 0.375 | 0.406 |  |  |
| ACACGTAT | 0.289 | 0.406 | 0.342 | 0.312 | 0.369 | 0.387 | 0.19 | 0.139 | 0.38 | 0.381 |  |  |
| ACGTTAGC | 0.377 | 0.144 | 0.0938 | 0.213 | 0.406 | 0.0584 | 0.166 | 0.343 | 0.183 | 0.128 |  |  |
| ACACGTTA | 0.482 | 0.165 | 0.3 | 0.35 | 0.485 | 0.222 | 0.358 | 0.413 | 0.277 | 0.237 |  |  |
| AGCGTAAG | 0.191 |  | 0.0588 | 0.0897 | 0.312 |  | 0.172 | 0.4 | 0.131 | 0.141 | 0.0608 | 0.0559 |
| CGACACGC | 0.316 | 0.246 | 0.131 | 0.188 | 0.403 | 0.194 |  | 0.134 | 0.138 | 0.198 |  |  |
| TCACGGAA | 0.363 | 0.465 | 0.432 | 0.332 | 0.381 | 0.383 |  | 0.219 | 0.381 | 0.436 |  |  |
